This note sets out measurements from PubChem BioAssay AID651955 (The Scripps Research Institute Molecular Screening Center, 2012).

Structures are written as SMILES. About 40 (2%) of roughly 2,400 compounds were called active. Only a sample is shown. Values without a mark were called inactive. Cut-off read from the data, not from the text of the source: active = activation above about 37%; inactive = the rest.

Sequence of Trace amine-associated receptor 1 (Homo sapiens) (Q96RJ0 whole entry, looked up): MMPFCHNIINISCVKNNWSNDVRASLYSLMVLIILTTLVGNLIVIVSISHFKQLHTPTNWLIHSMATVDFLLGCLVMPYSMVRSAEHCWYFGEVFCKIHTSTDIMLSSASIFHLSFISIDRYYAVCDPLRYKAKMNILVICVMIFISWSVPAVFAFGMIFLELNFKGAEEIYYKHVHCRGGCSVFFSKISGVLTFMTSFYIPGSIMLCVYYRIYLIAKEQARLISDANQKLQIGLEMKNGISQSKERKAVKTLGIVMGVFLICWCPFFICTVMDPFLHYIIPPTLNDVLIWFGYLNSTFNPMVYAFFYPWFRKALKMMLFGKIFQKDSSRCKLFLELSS

This assay has as its target Trace amine-associated receptor 1 (Homo sapiens) (UniProt Q96RJ0). The assay can be described thus: TAAR1 activation by candidate antagonists – cell-based, fluorescence, counter-screen for TAAR1 antagonist project (AID 651955).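 Note: CHO cells stably expressing TAAR1 with calcium dye readout; 0% = DMSO vehicle and 100% = full agonist response.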 The following applies: hTAAR1 cell line, agonist mode, at 3 µM, stronger effect = higher value.
As to `O=C(Nc1ccc(-c2nnc(-c3ccccc3)o2)cc1)c1ccc(Br)o1`, the activation is -1.1%. To `COc1ccc(/C=C/C(=O)Nc2ccc(C34CC5CC(CC(O)(C5)C3)C4)cc2)cc1OC` belongs 11.1%. `O=C(CN1CCCSc2ccccc21)N1CCN(S(=O)(=O)c2cccc(F)c2)CC1`: the activation is 6.06%. To `C[C@H](O)[C@@H]1C(=O)N2CCc3c([nH]c4c(-c5ccc6c(c5)OCO6)cccc34)[C@@H]2C[C@@H]1N(C)C(=O)c1ccco1` belongs 7.7%; to `O=S1(=O)c2c(cccc2N2CCCCC2)O[C@H](COCc2ccccc2)CN1C1CC1`, 0.58%. As for `CCOc1ccc(NC(=O)N2CC=C(n3c(=O)[nH]c4ccccc43)CC2)cc1`, the activation is 6.44%.

For the compound `O=C(NCCN1CCOCC1)c1ccc(/C=C2\Sc3ccccc3N(Cc3ccc(F)cc3)C2=O)cc1`, the activation is 12.4%. For `CCOC(=O)C1=C(NC(=S)NC(=O)c2ccccc2)c2ccccc2CC1(C)C`, the activation is 31.1%. Under `O=S(=O)(c1cccs1)N1CCCc2nc(-c3ccc(Br)cc3)ccc21` stands 0.43%; under `OC(c1ccccc1)(c1ccccc1)C1CCN(CCCOc2ccc(-c3ccsc3)cc2)CC1`, 33.1%; under `Cc1ccc(-n2c(C)cc(/C=N\NC(=O)CC(=O)NC(C)C)c2C)cc1`, 16.1%. To `CC(C)(C)OC(=O)NCCCCCNC(=O)c1nc[nH]c1C(=O)NCc1ccccc1` belongs 7.66%; to `COc1ccc(S(=O)(=O)N2CCCC(C(=O)Nc3ccc(NC(=O)c4ccccn4)cc3)C2)cc1` (configuration not stated), 11%; to `COc1ccc(CCNC(=O)C(=O)NCC2OCCN2S(=O)(=O)c2ccc(OC)c(C)c2)cc1` (configuration not stated), 5.42%. On to `CCc1ccc2c(c1)NC(=O)C2(C)Cc1ccc(OC(F)(F)F)cc1` (configuration not stated), for which the activation is 25.6%. For the compound `N#Cc1cccc(NC(=O)COC(=O)c2ccccc2C(=O)c2ccc(Cl)c([N+](=O)[O-])c2)c1`, the activation was 3.29%. As to `O=C(N/N=C/c1ccc(OC(=O)c2ccccc2Cl)cc1)c1ccc(O)cc1`, the activation was 13.1%. To `CSCCC(NC(=O)COc1ccccc1)C(=O)OCCOc1ccc(Br)cc1` (configuration not stated) belongs 4.8%; to `O=C(Oc1ccc(-c2nnco2)cc1)c1ccc(F)c(S(=O)(=O)N2CCOCC2)c1`, 14.6%. To `C/C(=N\Nc1ncc(Cl)cc1Cl)c1ccc(S(=O)(=O)NCc2ccco2)cc1` belongs -4.54%.

On to `CCOc1ccc(N2CC(C(=O)N/N=C/c3sccc3C)CC2=O)cc1` (configuration not stated), for which the activation is 3.12%.

As to `O=C1c2ccccc2C(=O)N1CCC#Cc1ccc2cc(C3(O)CCCCC3)oc(=O)c2c1`, the activation was 10.5%. Under `COc1cc(/C=C2/C(=O)ON=C2C)ccc1OCc1ccccc1F` stands 18.6%; under `COC(=O)Cc1nnn2c1[C@H](C)[C@H](c1ccccc1Br)OCC2`, 7.69%. To `NNC(=O)CNC(c1ccccc1)c1cc(Cl)ccc1NC(=O)c1ccccc1` (configuration not stated) belongs 8.83%. Under `COc1ccc(CCNC2=C(Cl)C(=O)N(Cc3ccccc3)C2=O)cc1OC` stands 7.18%. As for `CCN1CCc2c(C#N)c(NCc3ccccc3)nc(NCCO)c2C1`, the activation was 8.1%.

In the case of `CSCCC(NC(=O)COc1ccccc1)C(=O)OCC(=O)c1cc2ccccc2o1` (configuration not stated), the activation is 3.28%.

On to `COc1ccc(CCNC(=O)c2ccc(CS(=O)(=O)c3ccc(Br)cc3)o2)cc1OC`, for which the activation was 12.3%. Regarding `O=C(NCCN1C(=O)S/C(=C\c2cccnc2)C1=O)c1ccc(S(=O)(=O)N2CCCC2)cc1`, the activation was 6.63%. Under `COc1ccc(S(=O)(=O)N(CC(=O)NCc2ccco2)c2ccc(F)cc2)cc1` stands 7.31%. In the case of `COc1ccc2[nH]c(=O)c(CN(Cc3cccnc3)S(=O)(=O)c3ccccc3F)cc2c1`, the activation was 12.6%. With `Cc1cc(Br)ccc1NC(=O)c1cnc(N2CCN(c3ccccn3)CC2)c2ccccc12`, the activation was 5.88%. In the case of `O=C(COC(=O)CCCSc1nc2ccccc2[nH]1)Nc1ccc(Oc2ccccc2)cc1`, the activation was 9.65%. Under `Cn1c2ccccc2c(=O)c2c(=O)n(Cc3ccco3)c(COc3ccccc3)nc21` stands 39.4% (active).

Turning to `Cc1cccc(C)c1NC(=O)CNC(=O)C1CCCC1`, the activation was 6.49%. To `C[C@H](NC(=O)c1nc[nH]c1C(=O)NCC(=O)OC(C)(C)C)C(=O)OCc1ccccc1` belongs 11.1%.

With `CSC(=S)N/N=C/c1c[nH]c2ccccc12`, the activation is 12%.

Regarding `O=C(Nc1ccccc1-c1nnn(CC(=O)N2CCN(c3ccccc3)CC2)n1)c1cccs1`, the activation is 6.9%. Under `COc1ccc(CN(C)C(=O)c2cc(-c3ccc(C)cc3C)nc3ccccc23)c(OC)c1OC` stands 12.2%; under `O=c1[nH]c(CSc2ncc(-c3ccc(F)cc3)n2Cc2ccco2)nc2ccccc12`, 17.5%; under `CNC(=O)c1ccsc1NC(=O)c1ccc(S(=O)(=O)N2CCc3ccccc32)cc1`, 6.5%. Under `C=CCn1c(SCc2cccc(F)c2)nc2cc(C(=O)N3CCC(C(N)=O)CC3)ccc2c1=O` stands 9%; under `COc1ccc(-c2cc(C(=O)N(C)Cc3ccccc3)c3ccccc3n2)cc1`, 1.41%. Turning to `COc1ccc(-c2cc(C(=O)Nc3ccccc3O)c3ccccc3n2)cc1`, the activation was 16.7%.

`Cn1c(C(=O)NCCc2ccsc2)cc2c(=O)n(C)c3ccccc3c21`: the activation was 4.37%. In the case of `Cc1onc(-c2c(F)cccc2Cl)c1C(=O)Nc1cccc(S(=O)(=O)N2CCCCC2)c1`, the activation was 7.98%.

As to `COC(=O)Cc1nnn2c1[C@H](C)[C@H](c1ccccc1[N+](=O)[O-])OCC2`, the activation was 1.8%. Under `CSc1ncnc2c1ncn2CC(=O)C1CCC2C3CCC4=CC(=O)CCC4(C)C3CCC12C` (configuration not stated) stands 15.2%; under `COC(=O)C1=C(C)N(Cc2ccc(F)cc2)C(=S)NC1c1cccc(Cl)c1` (configuration not stated), 3.48%; under `CC(=O)c1ccccc1OCc1ccc(C(=O)c2ccccc2)cc1`, 6.46%. Under `O=C(N/N=C/c1ccc(Cl)c(Cl)c1)c1ccc2nc[nH]c2c1` stands 13.9%; under `COc1ccc(-c2cc(C(=O)N(C)CC(=O)Nc3ccccc3Cl)c3ccccc3n2)cc1OC`, 6.79%; under `O=C(NCCN1CCOCC1)c1ccccc1N1C(=O)[C@@H]2Cc3c([nH]c4ccccc34)C(c3cccc(Cl)c3)N2C1=O` (some centres not stated), 5.75%. Consider `C=CCC[C@@H](Cc1ccc(F)cc1)C(=O)O[C@H](CNC(=O)[C@H](CC=C)CC(=O)N(CCO)Cc1ccccc1)c1ccccc1`, for which the activation is 2.53%. With `Cc1ccc2cccc(OCCCOc3ccccc3CO)c2n1`, the activation was 11.3%. For the compound `COc1ccc(C(=O)Nc2cccc(NC(=O)c3ccc(OC)cc3OC)n2)c(OC)c1`, the activation is 6.39%. To `O=C(NCc1ccc2c(c1)OCO2)c1c(-c2ccsc2)sc2ccccc12` belongs -1.93%; to `CCOc1cc(/C=N/NC(=O)c2cc(-c3ccccc3)nc3ccccc23)ccc1O`, 15.8%; to `CC(C)Oc1cc(F)ccc1-c1cc(C(=O)Nc2ccc(F)cc2)[nH]n1`, 2.53%. On to `COc1cc2ccccc2cc1C(=O)Nc1ccc(NC(=O)c2cccs2)cc1`, for which the activation was 7.6%.

Turning to `COc1cc(SC#N)ccc1N=Cc1c(C)[nH]n(-c2ccc(C)cc2)c1=O`, the activation was 1.06%.

In the case of `CN(c1ccccc1)S(=O)(=O)c1cc(C(=O)Nc2nc3ccccc3[nH]2)ccc1Cl`, the activation is 4.12%. For the compound `COc1ccc(NC(=O)c2cc(-c3ccc(C)o3)nc3ccccc23)cc1`, the activation was 6.61%. To `COc1cc(OC)cc(C(=O)OCC(=O)Nc2sccc2C(N)=O)c1` belongs 16.7%; to `CCC(=O)Oc1cccc(C(=O)Nc2ccc(-c3nnc(-c4ccco4)o3)cc2)c1`, 3.83%; to `Cc1ccc(SCc2c(C(=O)N/N=C/c3cccnc3)nnn2-c2nonc2N)cc1`, 17.1%.

`O=C(O)c1ccc(NC(=O)c2cn(-c3ccccc3)nc2-c2ccc(Cl)cc2)cc1`: the activation was -1.05%. Under `O=C(CCc1ccccc1)Nc1cccc(-c2nnc(-c3ccco3)o2)c1` stands 7.95%. Under `COc1ccc(NC(=O)C2CCCN(S(=O)(=O)c3cccc4cccnc34)C2)cc1OC` (configuration not stated) stands 5.06%. To `COc1ccc(N(CC(=O)N/N=C/c2cccs2)S(=O)(=O)c2ccc(OC)c(OC)c2)cc1` belongs 11.5%; to `C=CCC[C@H](Cc1ccc(F)cc1)C(=O)OC[C@H](C)NC(=O)[C@H](CC=C)CC(=O)N(CCO)Cc1ccccc1`, 6.83%; to `Fc1ccc(/C=N/Nc2nc(-c3cccnc3)nc3ccccc23)cc1`, 3.24%. In the case of `CC(C)N(Cc1ccccc1)C(=O)COC(=O)c1ccccc1SCC(=O)N1CCCC1`, the activation was 10.5%. To `Oc1ccccc1N1CCN(c2ncnc3sc(-c4ccccc4)cc23)CC1` belongs 2.9%. For the compound `CCCCNc1c(-c2cccc(Sc3ccc(OC)cc3)c2)nc2ccccn12`, the activation was 6.5%. Under `CC/C(=N/Nc1ccccc1)c1cnnc(SC)n1` stands -4.06%; under `COc1ccc(CC(=O)Nc2c(C(N)=O)oc3ccccc23)cc1`, 6.71%. `Nc1nonc1-n1nnc(C(=O)N/N=C/c2c[nH]c3ccccc23)c1-c1ccccc1`: the activation is 2.36%. To `COc1ccc(C2=NOC(Cn3nc(C(=O)NCc4ccc5c(c4)OCO5)cc3-c3ccccc3)C2)cc1` (configuration not stated) belongs 6.17%; to `COc1ccc(OC)c2[nH]c(=O)c(CCNC(=O)C(=O)c3c[nH]c4ccccc34)cc12`, 10.8%; to `O=C(OCC(=O)N(CCc1ccccc1)Cc1ccccc1)c1ccccc1[N+](=O)[O-]`, 7.56%.
